Here are results for 35 molecules from ChEMBL document CHEMBL3433997, “St. Jude Leishmania screening dataset” (2016).

As usually defined, the inhibition is the change of the read-out against control, counted positive when it falls.

Holding throughout (type): functional
In experiment [1] the target is Solute carrier family 2, facilitated glucose transporter member 1 (Homo sapiens) (UniProt P11166). Put plainly: ST_JUDE_LEISH: Cytotoxicity at 2uM final concentration against transgenic Leishmania Mexicana promastigotes LmGLUT1 that are glucose transport deficient and complemented with the human glucose transporter GLUT1. Activity is measured by DNA content using SYBR green in vitro.
Chain of Solute carrier family 2, facilitated glucose transporter member 1 (Homo sapiens) (P11166 whole entry): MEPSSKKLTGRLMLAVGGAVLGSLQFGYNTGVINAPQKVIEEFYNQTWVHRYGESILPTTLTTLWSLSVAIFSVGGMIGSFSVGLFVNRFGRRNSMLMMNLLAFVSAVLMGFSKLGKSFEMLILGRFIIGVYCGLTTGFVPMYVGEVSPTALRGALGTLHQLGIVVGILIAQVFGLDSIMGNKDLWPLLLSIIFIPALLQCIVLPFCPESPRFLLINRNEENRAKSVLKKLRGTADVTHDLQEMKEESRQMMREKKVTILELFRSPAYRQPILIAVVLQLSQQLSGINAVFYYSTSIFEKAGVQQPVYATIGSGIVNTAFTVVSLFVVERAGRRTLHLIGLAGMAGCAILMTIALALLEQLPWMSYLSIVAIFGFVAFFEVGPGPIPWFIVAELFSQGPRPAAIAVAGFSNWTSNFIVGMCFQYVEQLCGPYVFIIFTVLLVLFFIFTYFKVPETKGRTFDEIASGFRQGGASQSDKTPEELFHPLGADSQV

Experiment [2] has as its target Hexose transporter 1 (Plasmodium falciparum) (UniProt O97467). Put plainly: ST_JUDE_LEISH: Cytotoxicity at 2uM final concentration against transgenic Leishmania Mexicana promastigotes LmPfHT that are glucose transport deficient and complemented with the Plasmodium falciparum hexose transporter. Activity is measured by DNA content using SYBR green in vitro.
The target of experiment [3] is Glucose transporter (Leishmania mexicana) (UniProt O61059). Kind of experiment: ST_JUDE_LEISH: Cytotoxicity at 2uM final concentration against transgenic Leishmania Mexicana promastigotes LmGT2 that are glucose transport deficient and complemented with the L. Mexicana glucose transporter 2. Activity is measured by DNA content using SYBR green in vitro.

Structures are written as SMILES.

Turning to `COc1cc(C(=O)Nc2nc3ccccc3[nH]2)ccc1OCC(=O)Nc1cccc(C(F)(F)F)c1`, the inhibition in experiment [1] came out at 2.59%; in experiment [2], 2.67%; in experiment [3], 1.11%.
The like results for `COCCN1CCN(Cc2ccc(-c3ccc(-c4nc5cccc(C)c5[nH]4)s3)cc2)CC1` were, in that order, 8.84%, 6.85% and 4.87%.
With `CC(=O)Nc1cccc(/C=C/C(=O)N2CCC(N3CCCCC3)CC2)c1`, the inhibition in experiment [1] amounted to 2.23%; in experiment [2], 1.03%; in experiment [3], 5.39%.
For the molecule `COc1ccc(Cn2c(N3CCN(S(=O)(=O)c4ccc(OC)cc4)CC3)nc3c2c(=O)n(CC2CC2)c(=O)n3CC2CC2)cc1`, the inhibition in experiment [1] was 0.89%; in experiment [2] it was -0.86%; in experiment [3] it was -1.39%.
The like results for `O=C(Nc1cccc2ccccc12)N1CCc2cc3nccc(N4CCN5CCC[C@H]5C4)c3cc21` were, in that order, 5.08%, 2.82% and 4.23%.
The matching figures for `Cc1cc(O)c(-c2cccc(Oc3ccc(Cl)cc3)c2)c(C)n1`: -1.02%, 1.39% and -3.29%.
For the molecule `CCOC(=O)c1c(CSc2ccccc2)oc2cc(CN(C)C)c(O)c(Cl)c12`, the inhibition in experiment [1] is 1.18%; in experiment [2] it was 0.44%; in experiment [3], -0.41%.
Regarding `Cc1cccc(CNc2nc(C)cc(NCCC(=O)NCCOc3ccccc3)n2)c1`, the inhibition in experiment [1] is 6.22%; in experiment [2], 3.29%; in experiment [3], -0.13%.
The like results for `CC(C)NC(=O)c1cccc(-c2cccc(OCCN3CCSCC3c3ccccc3)c2)c1` (stereo not given) were, in that order, 10.4%, 9.35% and 8.53%.
The matching figures for `COc1cc(Nc2nccc(N3CCC(NC(=O)c4cc5ccccc5s4)C3)n2)cc(OC)c1OC` (stereo not given): 0.5%, 0.56% and -0.45%.
Consider `CC(C)N1CCN(C(CN2CCN(CCCOc3ccc(-c4ccccc4)cc3)CC2)c2ccc(F)cc2)CC1` (stereo not given), for which the inhibition in experiment [1] came out at 60.6%; in experiment [2] it was 32%; in experiment [3], 103%.
The like results for `CN(C)CCNC(=O)c1cccc(-c2cnc3ccc(NCc4ccc(Cl)c(Cl)c4)nn23)c1` were, in that order, 8.3%, 8.99% and 7.6%.
On to `COc1cc2nc(N3CCC(CNC(=O)c4ccc(-c5ccc(-c6noc(C)n6)cc5C)cc4)CC3)nc(N)c2cc1OC`, for which the inhibition in experiment [1] came to 8.2%; in experiment [2], 7.8%; in experiment [3], 5.29%.
The like results for `CC1(C)NC(N)=NC(=N)N1OCCCOc1c(Cl)cc(Cl)cc1Cl` were, in that order, -1.14%, 0.14% and -2.41%.
`Cc1cccc2nc(-c3ccc(-c4cccc(NC(=O)C(C)CN(C)C)c4)cc3)[nH]c12` (stereo not given): the inhibition in experiment [1] is 8.52%; in experiment [2], 7.83%; in experiment [3], 3.93%.
In the case of `Clc1cc(Nc2ccnc3ccc(Br)cc23)ccc1Oc1ccc(Cl)c2ccccc12`, the inhibition worked out at 3.45% in experiment [1], 3.8% in experiment [2] and 2.81% in experiment [3].
In the case of `Cc1cc(N2CCCC2)nc(Nc2ccc(NC(=O)c3cccc(F)c3)cc2)n1`, the inhibition is 33.5% in experiment [1], 14.7% in experiment [2] and 16.2% in experiment [3].
The like results for `COC(=O)c1cc(NC(=O)Nc2ccc(Cn3ncc(N4CCCNCC4)c(Cl)c3=O)cc2)cc(C(=O)OC)c1` were, in that order, 0.7%, 1.45% and 1.92%.
As for `O=C(Nc1ccc(Cl)cc1)c1ccc(CN2CCCN(Cc3cccc(F)c3)CC2)cc1`, the inhibition was -0.02% in experiment [1], 5.11% in experiment [2] and 3.31% in experiment [3].
Take `O=C(CCn1c2ccccc2c2ccccc21)NN=Cc1ccco1`: the figures for the inhibition in experiment [1], in experiment [2] and in experiment [3] were 7.25%, 5.11% and 4.19%, respectively.
`COc1ccccc1CCNc1nc(C)cc(N[C@@H](Cc2ccccc2)C(=O)NCCCOC(C)C)n1`: the inhibition was 3.06% in experiment [1], 3.2% in experiment [2] and -0.1% in experiment [3].
As for `COc1ccc2c(=NN=Cc3ccccc3F)cc(C)[nH]c2c1`, the inhibition in experiment [1] was found to be 1.77%; in experiment [2] it was 1.74%; in experiment [3] it was 0.39%.
Take `O=C(Nc1ccc(C(F)(F)F)cc1)NC1CCN(c2ccnc3cc(Cl)ccc23)C1` (stereo not given): the inhibition in experiment [1] turned out to be 3.59%; in experiment [2], 3.27%; in experiment [3], 0.73%.
For `CN(CCN)Cc1cccc(-c2ccc(-c3nc4cc(C(F)(F)F)ccc4[nH]3)s2)c1`, the inhibition in experiment [1] is 10.8%; in experiment [2], 11.3%; in experiment [3], 8.17%.
Consider `O=C(Nc1ccc(-c2nc3ccccc3[nH]2)cc1)c1ccc(S(=O)(=O)N2CCCCC2)cc1`, for which the values for the inhibition in experiment [1], in experiment [2] and in experiment [3] were 3.08%, 4.17% and 0.68%, respectively.
The like results for `Cc1nc2ccc(NC(=O)Nc3ccnc4ccc(C(F)(F)F)cc34)cc2o1` were, in that order, 5.89%, 10.7% and 5.33%.
The like results for `Cc1cc(N[C@@H](Cc2ccccc2)C(=O)NCc2cccc(F)c2)nc(NCCc2cccnc2)n1` were, in that order, 10.4%, 12.9% and 12.3%.
The like results for `CC(C)Cn1c(Sc2ccc(C#N)c([N+](=O)[O-])c2)nnc1-c1ccc(N(C)C)cc1` were, in that order, -0.55%, 0.63% and -4.37%.
For `O=C(Nc1cccc(CN2CCCN(Cc3ccc(O)cc3)CC2)c1)c1ccc(Cl)c(Cl)c1`, the values for the inhibition in experiment [1], in experiment [2] and in experiment [3] were 10.6%, 11% and 5.2%, respectively.
The matching figures for `CCc1cn2c3c(cc(C(=O)N[C@@H](Cc4ccccc4)[C@H](O)CNCc4ccccc4)cc13)N(C)S(=O)(=O)CC2`: -0.83%, -0.74% and 0.13%.
The like results for `Cn1cncc1C(=O)Nc1cccc(-c2cccc(-c3nc4cc(C(F)(F)F)ccc4[nH]3)c2)c1` were, in that order, -1.02%, 2.87% and -0.89%.
The matching figures for `N#Cc1ccc(N(CCNS(=O)(=O)c2cc(Br)c(Cl)s2)Cc2ccccc2C(F)(F)F)cc1C(F)(F)F`: 3.37%, 0.82% and 1.55%.
For `COc1ccc(CCNC(=O)c2cnc3c(c2)nc(-c2c[nH]c(-c4ccccc4)n2)n3CCc2c[nH]cn2)cc1`, the inhibition in experiment [1] was 1%; in experiment [2] it was -1.24%; in experiment [3], 2.62%.
The like results for `Cc1c(-c2cccc(NC(=O)C(C)(C)Oc3ccc(Cl)cc3)c2)nc2ncccn12` were, in that order, -0.94%, -1.86% and -3.03%.
The matching figures for `CCc1nc2c(cnn2CC)c(NC2CCOCC2)c1CNC(=O)c1ccoc1C`: 6.4%, 6.38% and 2.97%.
